An excerpt weighted towards active compounds, which were near 2.4% of everything screened.
Cruzain Triton: cruzain (T. cruzi) inhibition with detergent | purified cruzain, Z-FR-AMC fluorescence, 0.01% Triton | Potency, µM, for inactives: max response, negative = inhibition, actives largely listed as inhibitors | hit rate 0.43% among 200,000 | AID 1478;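 further: plate controls were neutral wells for no effect and buffer without enzyme for full effect; nearly all actives have a fitted effect of over 40% in size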
Target sequence (P25779 123-467 limits assumed): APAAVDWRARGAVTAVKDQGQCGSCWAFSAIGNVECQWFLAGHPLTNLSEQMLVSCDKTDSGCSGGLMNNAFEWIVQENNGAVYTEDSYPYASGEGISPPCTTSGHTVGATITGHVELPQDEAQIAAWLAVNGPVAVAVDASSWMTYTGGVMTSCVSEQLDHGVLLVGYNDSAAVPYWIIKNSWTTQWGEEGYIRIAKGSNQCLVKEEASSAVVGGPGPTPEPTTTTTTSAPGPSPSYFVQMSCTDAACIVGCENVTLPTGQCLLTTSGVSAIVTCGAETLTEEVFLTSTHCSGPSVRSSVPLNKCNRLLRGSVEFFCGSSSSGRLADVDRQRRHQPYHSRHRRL
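Z-FR-AMC hydrolysis (2 uM substrate) by cruzain (1.5 nM) monitored kinetically at ex 360/em 450 nm after 15 min room-temperature compound exposure; 0.01% Triton X-100, pH 5.5, 5 mM DTT.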
Cruzain inh noDet: blocks cruzain activity in detergent-free assay. Potency, µM, inactives show max response, negative = inhibition, actives largely listed as inhibitors. P25779. AID 1476. purified cruzain, Z-FR-AMC fluorescence, no detergent. hit rate 2.3% among 200,000;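 further: plate controls were enzyme without inhibitor for no effect and buffer without enzyme for full effect; nearly all actives have a fitted effect of over 40% in size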
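Purified cruzain at 1.5 nM, pre-incubated 15 min with compound at room temperature in 100 mM sodium acetate pH 5.5, 5 mM DTT, 0.00005% Triton X-100. Reaction started with 2 uM Z-FR-AMC; AMC fluorescence increase over 60 s gives rate.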
Numbers without * were called inactive; ? = inconclusive. The call rests on the fitted dose curve; in most records, active means well fitted curve in the direction sought with a large enough effect; inconclusive means small, poorly fitted or top-dose-only effect, or another doubt; inactive means no such curve, though single readings can be large; an effect the other way counts as inactive or inconclusive. Potency means the concentration at half of the fitted maximal effect.

SMILES	Cruzain Triton	Cruzain inh noDet
COc1ccc(/C=C2\SC(=S)N(NC(=O)c3csc4c3CCCC4)C2=O)cc1	2.1%	7.94µM*
CC(C)CNC(=O)COC(=O)CNC(=O)c1cc(Cl)cc([N+](=O)[O-])c1	10µM*	7.94µM*
CCc1cccc(NC(=O)c2ccc(CN3C(=O)C(C)=C(c4ccc(OC)cc4)S3(=O)=O)cc2)c1	-7.1%	25.1µM*
COc1cc(OC)cc(C(=O)N/N=C/c2ccc(OC)c(COc3ccc4ccccc4c3)c2)c1	-1.1%	7.94µM*
CCSc1nnc(NC(=O)c2ccc3c(c2)OCO3)s1	-0.6%	25.1µM*
CC(C)[C@H](O)C1=CCCCC1=O	-1.0%	0.4%
Cc1cccc(NC(=O)c2cc(-c3ccc(C)s3)nc3ccccc23)n1	-12.8%	20µM*
CCc1nnc(NC(=O)c2oc3cc(C)c(C)cc3c2C)s1	-0.6%	12.6µM*
Cc1ccc(/C=C2\SC(N3CCN(C(c4ccccc4)c4ccccc4)CC3)=NC2=O)o1	-11.7%	7.94µM*
O=C(CSc1nc2c(c(=O)[nH]1)CCC2)Nc1cccc(Cl)c1	4.0%	-2.8%
CCCCOC(=O)c1cccc(NC(=O)/C=C/c2ccccc2Cl)c1	-6.1%	-12.3%
COc1ccc(-c2nc(Cn3c(=O)cc(-c4ccccc4)c4c(C)nn(C)c43)c(C)o2)cc1OC	-1.8%	6.7%
c1ccc(C2Nc3ccccc3-c3nc4ccccc4n32)cc1 (stereo not given)	-1.4%	?
Cc1nn(-c2ccccc2)c(N2CCCC2)c1/C=N/NC(=O)c1cc(-c2ccccc2)nc2ccccc12	-5.3%	3.98µM*
O=C(Nc1nc(-c2ccccc2)cs1)C1COc2ccccc2O1 (stereo not given)	-2.9%	25.1µM*
CC(=O)OCc1nc2ccccc2s1	1.9%	-7.0%
CN(Cc1ccccc1)C(=O)C(=O)Nc1ccc2nc3n(c(=O)c2c1)CCCCC3	-4.1%	16.0%
CCCCN(C)CCCNC(=O)c1cc(-c2ccc(Br)s2)nc2ccccc12	-1.1%	-6.8%
CC1=C(c2ccc(C)c(C)c2)S(=O)(=O)N(Cc2ccc(C(=O)NCc3ccccc3F)cc2)C1=O	-3.1%	25.1µM*
CC(=O)c1ccc(NC(=O)c2ccc3c(c2)N(Cc2cccc(Cl)c2)C(=O)c2ccccc2S3=O)cc1 (stereo not given)	-0.5%	-13.8%
Cc1nc(N2CCCC2)c2c(C(=O)Nc3ccc(Br)cc3F)c(C)oc2n1	-4.7%	?
CCCN(CCC)S(=O)(=O)c1ccc(C(=O)Nc2nc3c(s2)CCc2ccccc2-3)cc1	1.3%	7.94µM*
CN(C)c1ccc(N=Cc2nc(-c3ccccc3)oc2OC(=O)c2cccc(Br)c2)cc1	-21.4%	25.1µM*
CCN(CC)[C@@H](C)CN1c2ccccc2Sc2ccccc21	-7.3%	-21.9%
CCOc1ccc(S(=O)(=O)Nc2ccccc2C(=O)NCc2ccco2)cc1	-11.6%	6.2%
SMILES	Cruzain Triton	Cruzain inh noDet
Cc1cc(C)cc(OCC(=O)Nc2ccc(N3CCN(C(=O)c4ccco4)CC3)cc2)c1	-7.4%	5.0%
Cc1ccc(C)c(S(=O)(=O)c2cn(Cc3ccccc3)c3cc(F)c(F)cc3c2=O)c1	-4.8%	25.1µM*
CCCCc1nc2ccccc2n2c(-c3ccc(C)cc3)c3c(=O)n(C)c(=O)n(C)c3c12	-0.8%	1.8%
CCC(C(=O)NC1CCCC1)N(C(=O)Cn1nnc(-c2ccc(C)o2)n1)c1cnc2ccccc2c1 (stereo not given)	1.2%	?
COc1ccccc1-c1nnc(NC(C)=O)s1	0.6%	3.5%
Cc1nnc(-c2ccc(Oc3ccc(Br)cc3)c([N+](=O)[O-])c2)o1	-3.1%	4.5%
O=C1NC(=O)N(CCC2=CCCCC2)C(=O)/C1=C\c1cccs1	-2.9%	6.5%
Cc1ccccc1NC(=S)NC(=O)c1cc(-c2ccccc2)nc2ccccc12	-0.1%	?
O=C1/C(=C/c2ccccc2)Nc2ccccc21	-4.7%	-11.0%
C=CCn1c(SCC(=O)NCc2ccco2)nc2sc3c(c2c1=O)CCCC3	-1.1%	-12.6%
Cc1cc(C(=O)CSc2nc3ccccc3n2CCC#N)c(C)n1Cc1cccs1	2.2%	15.8µM*
O=C(CNC(=O)c1ccccc1)NCC(=O)OCC(=O)c1ccc([N+](=O)[O-])cc1	-4.4%	-5.7%
CCN1CC=C2C(C1)C(c1ccc(Cl)s1)C(C#N)=C(N)C2(C#N)C#N (stereo not given)	25.1µM*	25.1µM*
COc1ccc(OC)c(CNC(=O)Cc2ccc(NC(=O)N3CCCCc4ccccc43)cc2)c1	-4.5%	3.3%
N#CCBr	4.8%	-9.4%
COc1cccc(C2C=C(c3ccc(C)cc3)Nc3c(C(=O)Nc4ccc(F)cc4)cnn32)c1OC (stereo not given)	-4.6%	-3.4%
Fc1ccc(Nc2nc3ccccc3c3nncn23)c(Cl)c1	-1.0%	3.1%
O=C1CN(C(=O)Cc2ccc(F)cc2)C(c2ccccc2)c2cc(Cl)ccc2N1 (stereo not given)	-6.2%	14.9%
CC(=O)c1ccc(NC(=O)c2ccc(-c3nc(CSc4ccc(C)cc4)c(C)o3)cc2)cc1	-2.2%	?
CCN1CCSc2ccc(C(=O)NC(C)c3ccccc3)cc21 (stereo not given)	0.3%	-4.6%
CC(C)C[C@@H](CC(=O)N[C@H](CC(=O)N[C@@H]1CCNC[C@H]1C(=O)N[C@H](CC(=O)N[C@@H](CCC(=O)O)CC(=O)O)Cc1ccccc1)C(C)C)NC(=O)[C@@H]1CNCC[C@H]1N	8.3%	-4.6%
CCOc1ccc(N2Cc3ccccc3C2)cc1	3.7%	15.8µM*
Cc1cc(CN2CCCCC2)c(O)c(CN2CCCCC2)c1	0.3%	-9.3%
COc1ccc(C2(CNC(=O)C(=O)Nc3ccccc3C)CCCC2)cc1OC	-4.0%	21.2%
COc1cccc(-c2csc(-c3c(N)c(C(=O)c4ccccc4)n4ccccc34)n2)c1	-3.4%	7.94µM*
SMILES	Cruzain Triton	Cruzain inh noDet
CCS(=O)(=O)N1Cc2ccccc2CC1C(=O)Nc1nc2ccc(C)cc2s1 (stereo not given)	-6.8%	12.6µM*
CCn1c(C(=O)N2CCC(C(=O)NCCc3ccc(C)cc3)CC2)cc2sccc21	-6.2%	?
O=C(Cn1c(=O)n(Cc2ccc(C(=O)NCc3ccccc3Cl)cc2)c(=O)c2ccccc21)Nc1ccc(F)c(Cl)c1	-2.2%	7.94µM*
CCc1ccc(NC(=O)Cn2c(=O)n(CCCC(=O)NCc3ccccc3Cl)c(=O)c3ccccc32)cc1	0.8%	-8.6%
CCc1nnc(NS(=O)(=O)c2ccc(NC(=S)NC(=O)c3ccccc3)cc2)s1	-12.2%	-1.6%
COc1ccc(Cl)cc1NS(=O)(=O)c1cc(Cl)ccc1OC	-1.7%	1.9%
O=C(c1cc(C(F)(F)F)cc(C(F)(F)F)c1)N1CCC2(CC1)CCN(c1ccncc1)CC2	0.6%	-4.2%
COc1ccc(-c2cc(-c3ccccc3)c(C#N)c(SCC(O)CS(=O)(=O)Cc3ccc(Cl)cc3)n2)cc1 (stereo not given)	6.6%	?
CCC(C(=O)NCCc1ccccc1)n1nc(C)n2c(cc3sccc32)c1=O (stereo not given)	-2.1%	-0.3%
C(=N/Nc1nnc2c(n1)[nH]c1ccccc12)/c1cccnc1	-4.3%	-1.1%
O=[N+]([O-])c1cccc(/C=N/Nc2nnc(-c3ccccc3)c(-c3ccccc3)n2)c1	-5.4%	7.94µM*
N#C/C(=C\c1ccccc1)C(=O)Nc1sc2c(c1C(N)=O)CCC2	-2.1%	2.7%
COc1cc(OC)cc(C(=O)NCC(=O)OCC(=O)NC(C)(C)C)c1	-1.2%	2.4%
COc1cc(NC(=O)CN2CCN(c3ccccc3F)CC2)c(C)cc1[N+](=O)[O-]	2.1%	25.1µM*
NC(=O)c1c(N)sc2c1CCCC2	-21.9%	20µM*
